Inconclusive results are not listed. Where a structure was tested more than once in an assay, its records may differ in their call. Active and inactive are the calls of the source. Calls come from the whole dose curve; as a rule, active = well fitted curve in the direction sought with a large enough effect; inconclusive = small, poorly fitted or top-dose-only effect, or another doubt; inactive = no such curve, though single readings can be large; an effect the other way counts as inactive or inconclusive.
Columns and labels:
Es-2 = assay: Primary qHTS to identify gynecologic anti-cancer compounds using libraries of approved drugs and bioactive compounds (AID 1345084); conditions: Gynecologic cancer cell panel viability, ATPlite luminescence, 48 h; series mostly up to 57.5 µM; note: nearly all actives have a fitted effect of over 55% in size
How it was run: (§1)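 Cell viability after 48 h drug treatment, ATPlite luminescence readout; five doses.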

HeLa = assay: as above; conditions: Gynecologic cancer cell panel viability, ATPlite luminescence, 48 h; series mostly up to 57.5 µM
How it was run: as §1

Hek293T = assay: as above; conditions: Gynecologic cancer cell panel viability, ATPlite luminescence, 48 h, control line for the selectivity index; series mostly up to 57.5 µM
How it was run: as §1

JEG-3 = assay: as above; conditions: Gynecologic cancer cell panel viability, ATPlite luminescence, 48 h; series mostly up to 57.5 µM
How it was run: as §1

OV90 = assay: as above; conditions: Gynecologic cancer cell panel viability, ATPlite luminescence, 48 h; series mostly up to 57.5 µM
How it was run: as §1

PA-1 = assay: as above; conditions: Gynecologic cancer cell panel viability, ATPlite luminescence, 48 h; series mostly up to 57.5 µM
How it was run: as §1

SKOV3 = assay: as above; conditions: Gynecologic cancer cell panel viability, ATPlite luminescence, 48 h; series mostly up to 57.5 µM
How it was run: as §1

Tov-21-G = assay: as above; conditions: Gynecologic cancer cell panel viability, ATPlite luminescence, 48 h; series mostly up to 57.5 µM
How it was run: as §1

Tov112D = assay: as above; conditions: Gynecologic cancer cell panel viability, ATPlite luminescence, 48 h; series mostly up to 57.5 µM
How it was run: as §1

[1] = Drug repurposing screens with cells derived from glioblastoma tumor samples (AID 1345199); conditions: GBM patient neurospheres viability, ATP luminescence, 48 h; note: nearly all actives have a fitted effect of over 40% in size
How it was run: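 Primary testing used CD133+ neurospheres from four GBM patients, seven concentrations, 48 h exposure and ATP-based viability; confirmation added three slower-growing patient lines.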

[2] = at 45.9 µM (top of the series), tumour line B
[3] = at 45.9 µM (top of the series), tumour line D
[4] = at 46 µM (top of the series), tumour line A
% is set by controls: 0 for no effect and ±100 for the full control effect; potency is the fitted concentration of half-maximal effect.

CCC1(C2=NCCN2)Cc2ccccc2O1 (stereo not given)
active: Potency ([1]; tumour line A) 7.08 µM
inactive: Potency (Es-2) | Potency (HeLa) | Potency (Hek293T) | Potency (JEG-3) | Potency (OV90) | Potency (PA-1) | Potency (SKOV3) | Potency (Tov-21-G) | Potency (Tov112D) | activity, negative = cell killing [1, 2] -22.3% | activity, negative = cell killing [1, 3] -18%

CCN(CC)CCOC(=O)C(O)(c1ccccc1)c1ccccc1
inactive: Potency (Es-2) | Potency (HeLa) | Potency (Hek293T) | Potency (JEG-3) | Potency (OV90) | Potency (PA-1) | Potency (SKOV3) | Potency (Tov-21-G) | Potency (Tov112D) | activity, negative = cell killing [1, 2] -7.05% | activity, negative = cell killing [1, 3] -0.674% | activity, negative = cell killing [1, 4] -16.9%

Cn1cc(C2=C(c3cn(C4CCN(Cc5ccccn5)CC4)c4ccccc34)C(=O)NC2=O)c2ccccc21
inactive: Potency (Es-2) | Potency (HeLa) | Potency (Hek293T) | Potency (JEG-3) | Potency (OV90) | Potency (PA-1) | Potency (SKOV3) | Potency (Tov-21-G) | Potency (Tov112D) | activity, negative = cell killing [1, 2] 31.3%
active: Potency ([1]; tumour line A) 2.51 µM | Potency ([1]; tumour line D) 20 µM

COc1ccccc1N1CCNCC1
inactive: Potency (Es-2) | Potency (HeLa) | Potency (Hek293T) | Potency (JEG-3) | Potency (OV90) | Potency (PA-1) | Potency (SKOV3) | Potency (Tov-21-G) | Potency (Tov112D) | activity, negative = cell killing [1, 2] -16.5% | activity, negative = cell killing [1, 3] -3.17% | activity, negative = cell killing [1, 4] -37.1%

CC1NCCOC1c1ccccc1 (stereo not given)
inactive: Potency (Es-2) | Potency (HeLa) | Potency (Hek293T) | Potency (JEG-3) | Potency (OV90) | Potency (PA-1) | Potency (SKOV3) | Potency (Tov-21-G) | Potency (Tov112D) | activity, negative = cell killing [1, 2] -0.55% | activity, negative = cell killing [1, 3] 7.64% | activity, negative = cell killing [1, 4] -23.4%

COc1ccc(C(CN(C)C)C2(O)CCCCC2)cc1 (stereo not given)
inactive: Potency (Es-2) | Potency (HeLa) | Potency (Hek293T) | Potency (JEG-3) | Potency (OV90) | Potency (PA-1) | Potency (SKOV3) | Potency (Tov-21-G) | Potency (Tov112D) | activity, negative = cell killing [1, 2] -10.5% | activity, negative = cell killing [1, 3] 1.59% | activity, negative = cell killing [1, 4] -20%

CCOP(=S)(OCC)Oc1cc(C)nc(C(C)C)n1
inactive: Potency (Es-2) | Potency (HeLa) | Potency (Hek293T) | Potency (JEG-3) | Potency (OV90) | Potency (PA-1) | Potency (SKOV3) | Potency (Tov-21-G) | Potency (Tov112D) | activity, negative = cell killing [1, 2] -12.9% | activity, negative = cell killing [1, 3] 4.41% | activity, negative = cell killing [1, 4] -24.4%

NN=C(N)N
inactive: Potency (Es-2) | Potency (HeLa) | Potency (Hek293T) | Potency (JEG-3) | Potency (OV90) | Potency (PA-1) | Potency (SKOV3) | Potency (Tov-21-G) | Potency (Tov112D) | activity, negative = cell killing [1, 2] -4.67% | activity, negative = cell killing [1, 3] 9.02% | activity, negative = cell killing [1, 4] -2.8%

CC(C)=CC1C(C(=O)OCc2cccc(Oc3ccccc3)c2)C1(C)C (stereo not given)
active: Potency ([1]; tumour line A) 12.6 µM
inactive: Potency (Es-2) | Potency (HeLa) | Potency (Hek293T) | Potency (JEG-3) | Potency (OV90) | Potency (PA-1) | Potency (SKOV3) | Potency (Tov-21-G) | Potency (Tov112D) | activity, negative = cell killing [1, 2] -17.7% | activity, negative = cell killing [1, 3] -26.5%

Cc1ncc(CNC(=O)N(CCCl)N=O)c(N)n1
inactive: Potency (Es-2) | Potency (HeLa) | Potency (Hek293T) | Potency (JEG-3) | Potency (PA-1) | Potency (SKOV3) | Potency (Tov-21-G) | Potency (Tov112D) | activity, negative = cell killing [1, 2] -2.44% | activity, negative = cell killing [1, 3] -2.73% | activity, negative = cell killing [1, 4] -26.1%
active: Potency (OV90) 35.5 µM

CN1C[C@H](CNC(=O)OCc2ccccc2)C[C@@H]2c3cccc4c3c(cn4C)C[C@H]21
inactive: Potency (Es-2) | Potency (HeLa) | Potency (Hek293T) | Potency (JEG-3) | Potency (OV90) | Potency (PA-1) | Potency (Tov-21-G) | Potency (Tov112D)

Nc1ccncc1
inactive: Potency (Es-2) | Potency (HeLa) | Potency (Hek293T) | Potency (JEG-3) | Potency (OV90) | Potency (PA-1) | Potency (SKOV3) | Potency (Tov-21-G) | Potency (Tov112D) | activity, negative = cell killing [1, 2] -0.63% | activity, negative = cell killing [1, 3] -4.86% | activity, negative = cell killing [1, 4] -29.8%

c1ccc2c(c1)Nc1ccccc1S2
inactive: Potency (Es-2) | Potency (HeLa) | Potency (Hek293T) | Potency (JEG-3) | Potency (OV90) | Potency (PA-1) | Potency (SKOV3) | Potency (Tov-21-G) | Potency (Tov112D) | activity, negative = cell killing [1, 2] -14.1% | activity, negative = cell killing [1, 3] -9.6% | activity, negative = cell killing ([1]; at 91.6 µM (top of the series), tumour line B) -11.1% | activity, negative = cell killing ([1]; at 91.6 µM (top of the series), tumour line D) -20.1%
active: Potency ([1]; tumour line A) 31.6 µM

O=C(NC(O)C(Cl)(Cl)Cl)NC(O)C(Cl)(Cl)Cl (stereo not given)
inactive: Potency (Es-2) | Potency (HeLa) | Potency (Hek293T) | Potency (JEG-3) | Potency (OV90) | Potency (PA-1) | Potency (SKOV3) | Potency (Tov-21-G) | Potency (Tov112D) | activity, negative = cell killing [1, 2] -10.4% | activity, negative = cell killing [1, 3] 2.45% | activity, negative = cell killing [1, 4] -14.7%

CC(=O)Nc1cc([As](=O)(O)O)ccc1O
inactive: Potency (Es-2) | Potency (HeLa) | Potency (JEG-3) | Potency (OV90) | Potency (PA-1) | Potency (SKOV3) | Potency (Tov-21-G) | Potency (Tov112D) | activity, negative = cell killing [1, 2] -26.4% | activity, negative = cell killing [1, 3] -5.27%

CC(C)CC(N(C)C)C1(c2ccc(Cl)cc2)CCC1 (stereo not given)
inactive: Potency (Es-2) | Potency (HeLa) | Potency (Hek293T) | Potency (JEG-3) | Potency (OV90) | Potency (PA-1) | Potency (Tov-21-G) | Potency (Tov112D) | activity, negative = cell killing [1, 2] -27.3% | activity, negative = cell killing [1, 3] -16.7% | activity, negative = cell killing [1, 4] -28.1%

CC[N+]1(C)CCCC(OC(=O)C(O)(c2ccccc2)c2ccccc2)C1 (stereo not given)
inactive: Potency (Es-2) | Potency (HeLa) | Potency (Hek293T) | Potency (JEG-3) | Potency (PA-1) | Potency (SKOV3) | Potency (Tov-21-G) | Potency (Tov112D) | activity, negative = cell killing [1, 2] -10.4% | activity, negative = cell killing [1, 3] -8.99%

CNC(=O)c1ccc(N2C(=S)N(c3ccc(C#N)c(C(F)(F)F)c3)C(=O)C23CCC3)cc1F
inactive: Potency (Es-2) | Potency (HeLa) | Potency (JEG-3) | Potency (OV90) | Potency (PA-1) | Potency (SKOV3) | Potency (Tov-21-G) | Potency (Tov112D)

From PubChem BioAssay (NCATS)
